Records with an inconclusive call do not appear. Active and inactive are the calls of the source. Unless noted, calls follow the shape of the dose curve; as a rule, active = well fitted curve in the direction sought with a large enough effect; inconclusive = small, poorly fitted or top-dose-only effect, or another doubt; inactive = no such curve, though single readings can be large; an effect the other way counts as inactive or inconclusive.
Columns and labels:
[1] = qHTS drug screen for cell cycle checkpoint inhibitors in PARPi-resistant BRCA-mutant ovarian cancer cell lines. (AID 1963452; calls by dose curve); conditions: PEO1/OlaR viability, CellTiter-Glo luminescence, 96 h, stronger effect = lower value
Outline: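 PEO1, PEO4 and PEO1/OlaR ovarian cancer cells, 600 per well, exposed 96 h at 37C to a dilution series. Viability read by CellTiter-Glo luminescence, normalized to DMSO and empty wells; activity summarized as Z-AUC.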

[2] = qHTS profiling for inhibitors of Plasmodium falciparum proliferation (AID 504749); also: potency is read from the fitted curve at half-maximal effect;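 as to activity, negative = inhibition: 0% = DMSO vehicle and full inhibition = artemisinin control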; as to all read-outs here: nearly all actives have a fitted effect of over 60% in size; conditions: P. falciparum in erythrocytes, SYBR Green DNA, 72 h; for activity, negative = inhibition: at 28.7 µM (top of the series)
Outline: (§1)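 In a 72 h erythrocytic culture (37 C, humidified, 5% CO2) at 2.5% hematocrit and 0.3% starting parasitemia, compounds were tested; SYBR Green I in detergent lysis buffer stained parasite DNA overnight.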

[3] = system: 3D7; assay: as above; conditions: P. falciparum in erythrocytes, SYBR Green DNA, 72 h; series mostly up to 28.7 µM
Outline: as §1

[4] = system: 7G8; assay: as above; conditions: P. falciparum in erythrocytes, SYBR Green DNA, 72 h; series mostly up to 28.7 µM
Outline: as §1

[5] = system: AA1029; assay: as above; conditions: P. falciparum in erythrocytes, SYBR Green DNA, 72 h; series mostly up to 28.7 µM
Outline: as §1

[6] = system: AS120; assay: as above; conditions: P. falciparum in erythrocytes, SYBR Green DNA, 72 h; series mostly up to 28.7 µM
Outline: as §1

[7] = system: ATS189; assay: as above; conditions: P. falciparum in erythrocytes, SYBR Green DNA, 72 h; series mostly up to 28.7 µM
Outline: as §1

[8] = system: ATS95; assay: as above; conditions: P. falciparum in erythrocytes, SYBR Green DNA, 72 h; series mostly up to 28.7 µM
Outline: as §1

[9] = system: C2A; assay: as above; conditions: P. falciparum in erythrocytes, SYBR Green DNA, 72 h; series mostly up to 28.7 µM
Outline: as §1

[10] = system: CP185; assay: as above; conditions: P. falciparum in erythrocytes, SYBR Green DNA, 72 h; series mostly up to 28.7 µM
Outline: as §1

[11] = system: CP191; assay: as above; conditions: P. falciparum in erythrocytes, SYBR Green DNA, 72 h; series mostly up to 28.7 µM
Outline: as §1

[12] = system: CP192; assay: as above; conditions: P. falciparum in erythrocytes, SYBR Green DNA, 72 h; series mostly up to 28.7 µM
Outline: as §1

[13] = system: CP194; assay: as above; conditions: P. falciparum in erythrocytes, SYBR Green DNA, 72 h; series mostly up to 28.7 µM
Outline: as §1

[14] = qHTS for identification of novel therapeutic agents for treatment of microphthalmiaassociated transcription factor (MiT) renal cell carcinoma (RCC) (AID 1963991); conditions: CellTiter-Glo, 48 h, stronger effect = lower value
Outline: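 Three TFE3-fusion RCC cell lines (UOK109, UOK124, UOK145), 500 cells/well, were exposed to the 1912-compound MIPE 4.0 library for 48 hours at 37 C. Viability was read by CellTiter-Glo luminescence, normalised to DMSO (100%) and empty wells (0%), with 11-concentration curve fits.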

[15] = KB-8-5-11 P-gp reporter qHTS against the NCATS DSHEA and TCM libraries (AID 1919977); conditions: KB-8-5-11 cells; series mostly up to 26.1 µM; also: 0% is about no effect
Outline: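 P-gp-overexpressing KB-8-5-11 cells (500/well) were plated in colchicine-free DMEM with 10% FBS, attached ~4 h, then exposed to substance titrations for ~72 h at 37C. Viability was read by CellTiter-Glo luminescence.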

[16] = measured here: PEO1 parental Z-AUC
[17] = TFE3-RCC UOK109 viability, measured here: UOK109 Z-AUC
[18] = TFE3-RCC viability, measured here: UOK124 Z-AUC
[19] = TFE3-RCC viability, measured here: UOK145 Z-AUC

NN=C(N)N
0.584: Z-AUC ([1]; measured here: PEO4 Z-AUC)
inactive: Z-AUC [1] 0.673 | activity, negative = inhibition ([2]; parasite line A) -1.43% | activity, negative = inhibition ([2]; parasite line B) 11.2% | Potency [3] | Potency [4] | Potency [5] | Potency [6] | Potency [7] | Potency [8] | Potency [9] | Potency [10] | Potency [11] | Potency [12] | Potency [13]
0.529: Z-AUC [1, 16]

CNCC(O)c1ccc(O)cc1 (centres undefined)
-0.301: Z-AUC [1, 16]
-0.927: Z-AUC ([1]; measured here: PEO4 Z-AUC)
0.435: z-score [14, 18]
-0.102: z-score [14, 19]
inactive: Z-AUC [1] -0.876
0.0605: z-score [14, 17]

O=c1c(O)c(-c2ccc(O)c(O)c2)oc2cc(O)cc(O)c12
inactive: outcome [15]

C#CCN(C)[C@H](C)Cc1ccccc1
0.147: z-score [14, 19]
0.064: z-score [14, 17]
-0.193: z-score [14, 18]
inactive: Z-AUC [1] 0.853
0.551: Z-AUC ([1]; measured here: PEO4 Z-AUC)
0.381: Z-AUC [1, 16]

N[C@@H](Cc1ccc(N(CCCl)CCCl)cc1)C(=O)O
-0.0487: Z-AUC ([1]; measured here: PEO4 Z-AUC)
active: Potency [4] 11.2 µM
-0.257: Z-AUC [1, 16]
inactive: Z-AUC [1] -0.14 | Potency [12]

CN(C)[C@@H]1C(=O)C(C(N)=O)=C(O)[C@@]2(O)C(=O)C3=C(O)c4c(O)cccc4[C@@](C)(O)[C@H]3C[C@@H]12
inactive: Z-AUC [1] 1.23
0.408: Z-AUC [1, 16]
1.42: Z-AUC ([1]; measured here: PEO4 Z-AUC)
0.89: z-score [14, 18]
1.21: z-score [14, 17]
1.72: z-score [14, 19]

O=C1NCN(c2ccccc2)C12CCN(CC1COc3ccccc3O1)CC2 (centres undefined)
active: Potency [4] 12.6 µM
inactive: activity, negative = inhibition ([2]; parasite line A) -17.5% | activity, negative = inhibition ([2]; parasite line B) 5.67% | Potency [3] | Potency [5] | Potency [6] | Potency [7] | Potency [8] | Potency [9] | Potency [10] | Potency [11] | Potency [12] | Potency [13]

CC(=O)[C@H]1CC[C@H]2[C@@H]3CC[C@H]4C[C@H](O)CC[C@]4(C)[C@H]3C(=O)C[C@]12C
inactive: activity, negative = inhibition ([2]; parasite line A) 10.2% | activity, negative = inhibition ([2]; parasite line B) 12.3% | Potency [3] | Potency [4] | Potency [5] | Potency [6] | Potency [7] | Potency [8] | Potency [9] | Potency [10] | Potency [11] | Potency [12] | Potency [13]

NCC(CC(=O)O)c1ccc(Cl)cc1 (centres undefined)
inactive: activity, negative = inhibition ([2]; parasite line A) 6.71% | activity, negative = inhibition ([2]; parasite line B) 18.2% | Potency [3] | Potency [4] | Potency [5] | Potency [6] | Potency [7] | Potency [8] | Potency [9] | Potency [10] | Potency [11] | Potency [12] | Potency [13]

CN1CCN(C(=O)O[C@H]2c3nccnc3C(=O)N2c2ccc(Cl)cn2)CC1
inactive: activity, negative = inhibition ([2]; parasite line A) -9.31% | activity, negative = inhibition ([2]; parasite line B) -0.974% | Potency [3] | Potency [4] | Potency [5] | Potency [6] | Potency [7] | Potency [8] | Potency [9] | Potency [10] | Potency [11] | Potency [12] | Potency [13]

Clc1ccc(COC(Cn2ccnc2)c2ccc(Cl)cc2Cl)cc1 (centres undefined)
active: Potency ([2]; parasite line A) 3.55 µM | Potency ([2]; parasite line B) 2.51 µM | Potency [3] 3.16 µM | Potency [4] 0.398 µM | Potency [5] 4.47 µM | Potency [6] 1 µM | Potency [7] 3.16 µM | Potency [8] 3.98 µM | Potency [9] 11.2 µM | Potency [10] 8.91 µM | Potency [11] 3.16 µM | Potency [12] 6.01 µM | Potency [13] 6.75 µM

O=C(NC(O)C(Cl)(Cl)Cl)NC(O)C(Cl)(Cl)Cl (centres undefined)
inactive: activity, negative = inhibition ([2]; parasite line A) -1.71% | activity, negative = inhibition ([2]; parasite line B) 6.79% | Potency [3] | Potency [4] | Potency [5] | Potency [6] | Potency [7] | Potency [8] | Potency [9] | Potency [10] | Potency [11] | Potency [12] | Potency [13]

CC(=O)Nc1cc([As](=O)(O)O)ccc1O
inactive: activity, negative = inhibition ([2]; parasite line A) -21% | activity, negative = inhibition ([2]; parasite line B) -0.406% | Potency [3] | Potency [4] | Potency [5] | Potency [6] | Potency [7] | Potency [8] | Potency [9] | Potency [10] | Potency [11] | Potency [12] | Potency [13]

Cc1ncc(CNC(=O)N(CCCl)N=O)c(N)n1
inactive: activity, negative = inhibition ([2]; parasite line A) 6.89% | activity, negative = inhibition ([2]; parasite line B) 3.28% | Potency [3] | Potency [4] | Potency [5] | Potency [6] | Potency [7] | Potency [8] | Potency [9] | Potency [10] | Potency [11] | Potency [12] | Potency [13]

NCC(O)c1ccc(O)cc1 (centres undefined)
inactive: activity, negative = inhibition ([2]; parasite line A) 10.2% | activity, negative = inhibition ([2]; parasite line B) 3.73% | Potency [3] | Potency [4] | Potency [5] | Potency [6] | Potency [7] | Potency [8] | Potency [9] | Potency [10] | Potency [11] | Potency [12] | Potency [13]

CCC(C(N)=O)N1CCCC1=O (centres undefined)
inactive: activity, negative = inhibition ([2]; parasite line A) 2.96% | activity, negative = inhibition ([2]; parasite line B) 6.9% | Potency [3] | Potency [4] | Potency [5] | Potency [6] | Potency [7] | Potency [8] | Potency [9] | Potency [10] | Potency [11] | Potency [12] | Potency [13]

CCCC(C)(COC(N)=O)COC(=O)NC(C)C (centres undefined)
0.563: z-score [14, 18]
inactive: activity, negative = inhibition ([2]; parasite line A) 8.09% | activity, negative = inhibition ([2]; parasite line B) 15.9% | Potency [3] | Potency [4] | Potency [5] | Potency [6] | Potency [7] | Potency [8] | Potency [9] | Potency [10] | Potency [11] | Potency [12] | Potency [13]
-0.172: z-score [14, 17]
0.256: z-score [14, 19]

CC(=O)[C@H]1CC[C@H]2[C@@H]3CC[C@H]4C[C@](C)(O)CC[C@]4(C)[C@H]3CC[C@]12C
inactive: activity, negative = inhibition ([2]; parasite line A) 3.34% | activity, negative = inhibition ([2]; parasite line B) 12.8% | Potency [3] | Potency [4] | Potency [5] | Potency [6] | Potency [7] | Potency [8] | Potency [9] | Potency [10] | Potency [11] | Potency [12] | Potency [13]

Source: PubChem BioAssay (NCATS)
